{"source": "PubChem BioAssay (NCATS)", "note": "“And” between values parts separate entries of the source, which are not always exact repeats. Equal entries are not always repeated. Inconclusive results are not listed. The source made the active and inactive calls. Calls follow the shape of the full dose curve.", "data": [{"target": "Bile acid receptor (Homo sapiens) (UniProt Q96RI1)", "sequence (Q96RI1 whole entry, looked up)": "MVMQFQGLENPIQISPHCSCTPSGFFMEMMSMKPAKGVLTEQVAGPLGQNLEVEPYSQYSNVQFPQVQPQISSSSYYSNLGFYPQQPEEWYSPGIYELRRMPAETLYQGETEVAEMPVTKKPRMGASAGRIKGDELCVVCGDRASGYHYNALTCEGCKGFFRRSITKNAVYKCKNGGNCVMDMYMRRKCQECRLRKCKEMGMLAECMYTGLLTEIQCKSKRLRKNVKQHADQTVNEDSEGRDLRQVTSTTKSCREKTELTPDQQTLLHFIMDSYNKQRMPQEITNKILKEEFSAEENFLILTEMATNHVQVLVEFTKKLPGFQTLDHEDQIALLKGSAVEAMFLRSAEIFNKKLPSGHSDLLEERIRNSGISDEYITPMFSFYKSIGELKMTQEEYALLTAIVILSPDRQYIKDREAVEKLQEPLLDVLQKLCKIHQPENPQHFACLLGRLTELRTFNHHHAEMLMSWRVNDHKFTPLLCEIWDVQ", "assay": "qHTS assay for small molecule agonists of farnesoid X receptor signaling (AID 588527);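 also: series mostly up to about 77 µM; 0% = vehicle basal and 100% = reference agonist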", "settings": "HEK293T FXR-UAS-bla, beta-lactamase ratio, 16 h; stronger effect = higher value", "source_text": "NIH Chemical Genomics Center [NCGC] U.S. Environmental Protection Agency [EPA] National Institutes of Environmental Health Sciences [NIEHS] National Toxicology Program [NTP] NCGC Assay Overview The farnesoid-X-receptor (FXR), a nuclear hormone receptor is highly expressed in liver, intestine, kidney and adrenal cortex. Natural ligands of FXR are the bile acids (Cholic acid, Chenodeoxy cholic acid etc). It is an important regulator of diverse metabolic pathways, including the bile acid homeostasis, lipid and glucose metabolisms. FXR regulates the expression of target genes by binding either as a monomer or as a heterodimer with RXR (retinoid X receptor). As FXR regulates a large number of target genes involved in bile acid, lipoprotein and glucose metabolisms, it is a potential pharmacological target for bile acid and lipid disorders. Thus screening environmental chemicals on FXR signaling can be used for the studies focused on metabolic syndrome, hepatic and intestinal toxicity etc.\nNCGC Assay Protocol Summary Using a beta-lactamase reporter-gene under control of Farnesoid X receptor (FXR) response element, a cell-based assay [GeneBLAzer FXR-UAS-bla assay developed by Invitrogen] was used to measure FXR ligands signaling. GeneBLAzer FXR-UAS-bla HEK293T cells were used with assay medium containing 10% dialyzed FBS. The assay was performed in clear bottom black Greiner 1536-well plates. Chenodeoxycholic acid and Guggulsterone were used in the screen as agonist and antagonist positive controls respectively. Library compounds were measured for their ability to stimulate the reporter gene activity. Compounds were screened in a titration series in 1536-well format. […] Data was normalized relative to Chenodeoxycholic acid control (100 uM, 100%), and DMSO only wells (basal, 0%). Concentration-response titration points for each compound were fitted to the Hill equation yielding concentrations of half-maximal stimulation (EC50) and maximal response (efficacy) values. qHTS protocol for FXR beta-lactamase assay in agonist mode [Step] [Parameter] [Value] [Description] 1. Reagent; 6 uL; 5000 cells/well 2. Incubation; 37 C for 5-7 hrs 3. Compounds; 23 nL; 0.59 nM to 92 uM 4. Controls (Chenodeoxycholic acid); 23 nL, - One column with dose response, start 200 uM, 1:2 dilutions in duplicates - Final concentrations of 100 uM and 60 uM in two columns 5. Incubation; 37 C for 16 hrs 6. Detection reagent; 1 uL of CCF4-dye 7. Incubation; RT for 2 hrs 8. Detection; Fluorescence; Envision plate reader", "values": [{"smiles": "O=C(O)COc1nc(Cl)c(Cl)cc1Cl", "activation": "-0.709% (inactive)"}, {"smiles": "O=C(Oc1ccccc1)c1cccc(C(=O)Oc2ccccc2)c1", "activation": "0.748% (inactive)"}, {"smiles": "O=C(NO)c1ccccc1", "activation": "-3.15% (inactive)"}, {"smiles": "Nc1ccc(N=Nc2ccccc2)cc1", "activation": "-11.4% (inactive)"}, {"smiles": "C[C@]12C[C@H](O)[C@H]3[C@@H](CCC4=CC(=O)CC[C@@]43C)[C@@H]1CC[C@@H]2C(=O)CO", "activation": "-2.3% (inactive)"}, {"smiles": "O=[N+]([O-])/N=C1\\NCCN1Cc1ccc(Cl)nc1", "activation": "1.01% (inactive)"}, {"smiles": "CCCN(CCC)c1c([N+](=O)[O-])cc(S(N)(=O)=O)cc1[N+](=O)[O-]", "activation": "-1% (inactive)"}, {"smiles": "COC(=O)c1c(Cl)c(Cl)c(C(=O)OC)c(Cl)c1Cl", "activation": "2.52% (inactive)"}, {"smiles": "CC1=NN(c2ccccc2)C(=O)C1", "activation": "-5.46% (inactive) and -0.633% (inactive)"}, {"smiles": "CCO/N=C(\\CC)C1=C(O)CC(c2c(C)cc(C)cc2C)CC1=O", "note": "(stereo unspecified)", "activation": "1.57% (inactive)"}, {"smiles": "OCc1c[nH]c2ccccc12", "activation": "1.66% (inactive)"}, {"smiles": "CCCOC(=O)c1ccc(O)cc1", "activation": "0.147% (inactive) and -2.34% (inactive) and 4.63% (inactive)"}, {"smiles": "Nc1ccc([N+](=O)[O-])cc1O", "activation": "-3.53% (inactive) and -2.23% (inactive)"}, {"smiles": "C1=CC2C3C=CC(C3)C2C1", "note": "(stereo unspecified)", "activation": "-0.353% (inactive)"}, {"smiles": "COc1nn(CSP(=S)(OC)OC)c(=O)s1", "activation": "3.32% (inactive)"}, {"smiles": "c1ccc2occc2c1", "activation": "3.58% (inactive) and 1.61% (inactive)"}, {"smiles": "CCCCCCCCCCCCCC(=O)OC(C)C", "activation": "-0.914% (inactive)"}, {"smiles": "COc1ccc(C(c2ccc(OC)cc2)C(Cl)(Cl)Cl)cc1", "activation": "7.99% (inactive) and 4.38% (inactive) and 7.59% (inactive)"}, {"smiles": "Cc1cc(O)ccc1Cl", "activation": "1.93% (inactive)"}, {"smiles": "CCOP(=O)(NC(C)C)Oc1ccc(SC)c(C)c1", "note": "(stereo unspecified)", "activation": "5.65% (inactive) and 4.82% (inactive)"}, {"smiles": "CCCCC(CC)COC(=O)c1ccccc1C(=O)OCC(CC)CCCC", "note": "(stereo unspecified)", "activation": "0.71% (inactive) and -2.22% (inactive)"}, {"smiles": "CC(C)(C)c1ccc(O)c(O)c1", "activation": "9.58% (inactive) and -7.97% (inactive)"}, {"smiles": "Nc1ccc(Cl)cc1N", "activation": "0.723% (inactive)"}, {"smiles": "Clc1cnc(Oc2ccc(Oc3ncc(Cl)cc3Cl)cc2)c(Cl)c1", "activation": "0.177% (inactive)"}, {"smiles": "Nc1ccc(Sc2ccc(N)cc2)cc1", "activation": "-1.33% (inactive)"}, {"smiles": "CCCCCC[C@H]1C(=O)O[C@H](C)[C@H](NC(=O)c2cccc(NC=O)c2O)C(=O)O[C@@H](C)[C@@H]1OC(=O)CC(C)C", "activation": "-3.37% (inactive)"}, {"smiles": "CCCCC(CC)COC(=O)c1ccc(N(C)C)cc1", "note": "(stereo unspecified)", "activation": "-1.15% (inactive) and -5.13% (inactive)"}, {"smiles": "Nc1ccc([N+](=O)[O-])cc1", "activation": "-1.05% (inactive)"}, {"smiles": "CS(=O)(=O)c1ccc(C(=O)C2C(=O)CCCC2=O)c([N+](=O)[O-])c1", "activation": "-1.16% (inactive)"}, {"smiles": "C=CCC1=C(C)C(OC(=O)C2C(C=C(C)C)C2(C)C)CC1=O", "note": "(stereo unspecified)", "activation": "7.39% (inactive) and 8.42% (inactive)"}, {"smiles": "S=c1[nH]c2ccccc2s1", "activation": "-0.945% (inactive) and -0.0694% (inactive)"}, {"smiles": "COc1ccccc1O", "activation": "-0.0206% (inactive) and -3.83% (inactive) and 1.01% (inactive)"}, {"smiles": "Nc1cccc2c(N)cccc12", "activation": "-1.29% (inactive) and -1.59% (inactive)"}, {"smiles": "O=[N+]([O-])c1c(Cl)c(Cl)cc(Cl)c1Cl", "activation": "-1.27% (inactive)"}, {"smiles": "CCCCCCCCOc1ccc(C(=O)c2ccccc2)c(O)c1", "activation": "-1.08% (inactive)"}, {"smiles": "c1cc2ccc3cccc4ccc(c1)c2c34", "activation": "-4.41% (inactive) and -1.09% (inactive)"}]}]}
